Shiga inhibitor: blocks Shiga toxin action in Vero cells; actives 9.2% (n = 290,000); AID 2315; Vero cells, Shiga toxin protein synthesis inhibition reporter; inhibition, % at 38.7 µM; in the data active = inhibition mostly above about 28%, no sharp cut-off; inactive = mostly below about 43%; also: 0% is about no effect
CHX counter: affects cycloheximide protein synthesis inhibition readout, counter-screen. cell reporter, cycloheximide protein synthesis inhibition counterscreen. max response, %. actives 12% (n = 300,000). AID 2314; in the data active = max response mostly above about 13%, no sharp cut-off; inactive = mostly below about 14%; also: read at 38.3 µM for the half of the compounds with a filed dose; 0% is about no effect
Pf growth 96h: P. falciparum growth inhibition at 96 hour, primary screen for plastid delayed-death inhibitors. P. falciparum luciferase reporter growth, 96 h. AID 504834. Potency, µM (top dose mostly 28.7 µM), for inactives: top-dose activity change, negative = inhibition, usual class: inhibitors. actives 6.9% (n = 320,000); also: potency is read from the fitted curve at half-maximal effect; % is scaled to controls: 0 for no effect and ±100 for the full control effect
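P. falciparum expressing integrated firefly luciferase grown in erythrocytes (2% hematocrit, 0.05% parasitemia final) with compounds for 96 hours at 37 C, 5% CO2. Growth inhibition read as loss of luminescence after adding luciferase detection reagent.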
Pf growth 48h: inhibits P. falciparum growth in the first generation, 48 h. P. falciparum luciferase growth in erythrocytes, 48 h. Potency, µM (doses to about 28.7 µM), for inactives: top-dose activity change, negative = inhibition, actives largely listed as inhibitors. AID 504832. actives 5.9% (n = 310,000); also: potency is read from the fitted curve at half-maximal effect; % is scaled to controls: 0 for no effect and ±100 for the full control effect
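Growth was read as firefly luciferase luminescence after a 48 h, 37 C, 5% CO2 exposure of compounds to reporter-bearing P. falciparum cultures (0.1% parasitemia, 2% hematocrit final) in Albumax-supplemented RPMI 1640.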
* = called active by the depositor; i = inactive; ? = inconclusive; / = no result shown. A selection: hits, their analogues and other compounds. The true share with any hit is near 21%. Unless noted, calls follow the shape of the dose curve; as a rule, active = well fitted inhibition curve with a large enough effect; inconclusive = small, poorly fitted or top-dose-only effect, or another doubt; inactive = no such curve, though single readings can be large or run the other way.

SMILES	Shiga inhibitor	CHX counter	Pf growth 96h	Pf growth 48h
Cc1ccccc1N=C1NC(=O)CS1	-6	-10	20%	9%
O=C(OCN1C(=O)c2ccccc2C1=O)c1cccc(S(=O)(=O)N2CCOCC2)c1	-25	-4	-21%	13%
Cc1cccc(OCC(=O)Nc2ccc3c(c2)C(=O)NC3=O)c1	18	10	?	-14%
COC(=O)c1sc(NC(=S)NC(=O)c2ccc(F)cc2)nc1C	48	18	?	38%
Cc1ccc(CN(C(=O)c2csnn2)C(C(=O)NC2CCCC2)c2ccc(C)o2)cc1 (configuration not stated)	-4	1	-16%	15µM*
CC(C)(C)C1CCc2c(sc3c2C(=O)NC(c2ccco2)N3)C1 (configuration not stated)	74*	34*	/	-6%
CCOc1ccc(CNC(=O)C2Cc3cc(S(=O)(=O)N4CCCC4)ccc3N2C(C)=O)cc1 (configuration not stated)	2	-4	?	-8%
N=c1n(CCN2CCCCC2)c2ccccc2n1CC(=O)c1cccs1	-11	-3	10µM*	12µM*
CCOC(=O)c1cccc(Nc2nc(C)cc(C)n2)c1	13	14*	-14%	25%
CC(=O)c1cccc(NC(=O)N2CCCCCC2)c1	14	5	-3%	8%
Cc1ccc(NC(=O)COC(=O)c2ccc(OCc3c(C)noc3C)cc2)cc1S(=O)(=O)N1CCOCC1	-13	1	?	-20%
COc1cc2c(cc1OC)CN(CC(=O)Nc1ccc3c(c1)OC(F)(F)O3)CC2	-23	-3	-22%	/
CCOc1ccc(C(=O)OC(C)CN2CCCCC2)cc1 (configuration not stated)	26*	10	?	-4%
Cc1ccc(C)c(S(=O)(=O)Nc2ccc(C(=O)N3CCCCC3)cc2)c1	-24	-2	11%	12%
Cc1ccc(Oc2ncc(-c3ccc(Cl)cc3)cn2)cc1	-24	6	27%	0%
NNC(=O)C1CC(O)CN1S(=O)(=O)c1ccc2ccccc2c1 (configuration not stated)	/	/	-11%	-28%
CC(/C=C/C=C/c1ccccc1)=N/NC(=O)CNc1ccc(C)cc1	32	35*	?	4%
COc1ccc(Cl)cc1N(CC(=O)NCCSc1ccccn1)S(=O)(=O)c1ccccc1	-15	-6	1.7µM*	-17%
COc1ccc(-n2c(Cc3ccccc3)nnc2SCC(=O)N2CCCc3ccccc32)cc1	9	6	?	12µM*
O=C(c1ccc(Cl)cc1)N1CCC(C(=O)N2CCCc3ccccc32)CC1	-13	1	?	-21%
CCCCN1CCN=C1Nc1ccccc1	7	1	5%	17%
COc1ccc(-n2c(O)c(C(C)=NCCc3c[nH]c4ccccc34)c(=O)[nH]c2=O)cc1	-6	-2	?	12µM*
COc1ccc(Cc2nc3ccc(C(=O)N(C)CCCN4CCOCC4)cc3o2)cc1	-2	-2	?	-15%
CCC1=NN(C(=O)c2ccccc2Br)C(O)(c2ccc(Br)cc2)C1 (configuration not stated)	2	-3	42%	?
CC(=O)Nc1ccc(C(=O)NC2CCCC2)cc1	-15	-3	21%	7%
SMILES	Shiga inhibitor	CHX counter	Pf growth 96h	Pf growth 48h
C/C(N)=C(/C#N)C(=O)CSc1n[nH]c(-c2ccccc2Br)n1	66*	46*	?	?
Cc1cc(C)c(C#N)c(SCCS(=O)(=O)c2ccc(C(C)(C)C)cc2)n1	-8	-2	/	7.4µM*
O=C(C1CC(=O)N(c2ccc(F)cc2)C1)N1CCCCCC1 (configuration not stated)	3	-4	-10%	0%
Cn1ccnc1Sc1nc2ccccc2nc1NS(=O)(=O)c1ccccc1	103*	56*	?	?
N#Cc1c(-c2ccccc2F)cc(C2CC2)nc1SCC(=O)c1cccs1	-12	13*	?	?
CC(=O)NC(c1ccc(C)cc1)c1cc(Cl)c2cccnc2c1O (configuration not stated)	-7	-2	29%	?
O=C(NCC(=O)N1CCCC1)c1cccs1	26*	17*	/	35%
COc1cccc(-c2cc(C(=O)N3CCc4ccccc4C3)no2)c1	6	17*	6%	22%
COCCCNC(=S)Nc1ccc(C)cc1	4	0	14%	11%
CCN(C(=O)C1CC1)C1CCS(=O)(=O)C1 (configuration not stated)	/	/	1%	-7%
COC(=O)c1ccc(C2C(C#N)=C(C)NC3=C2C(=O)CC(C)(C)C3)cc1 (configuration not stated)	-22	-4	9.3µM*	8%
CCCOc1ccc(CSCCNC(=S)Nc2ccccc2)cc1	2	8	?	13µM*
O=C1/C(=C/c2cccs2)CCC/C1=C\c1cccs1	108*	39*	307%	177%
CC(=O)c1ccc(NC(=S)N2CCCCCC2)cc1	67*	21*	3%	95%
COc1cccc(C(=O)Nc2ncc3c(n2)CC(C)CC3=O)c1 (configuration not stated)	71*	40*	6%	13%
CCN(CC)c1ccc(/C=N/NC(=S)NC)c(O)c1	77*	30*	-22%	?
O=C(N1CCCCC1)C1(S(=O)(=O)c2ccccc2)CC=CC1	10	17*	17%	-2%
COc1ccc(C(=O)OCC(=O)NC2CCCC2)cc1OC	-5	-1	23%	19%
COc1ccc(S(=O)(=O)N(C)C)cc1NC(=O)CN1C(=O)NC2(CCCC2)C1=O	3	-3	4%	7%
CCc1ccccc1NC(=S)N=Nc1c(O)n(C)c2ccc(S(=O)(=O)N3CCOCC3)cc12	-8	-5	1.9µM*	3.3µM*
CCC(=O)Nc1cccc(NC(=O)c2ccccc2Cl)c1	6	-3	?	11%
O=C(Nc1nncs1)C1CC(=O)N(CCc2ccc(F)cc2)C1 (configuration not stated)	-4	1	0%	7%
Clc1ccc(-n2cc(COCc3ccccc3)nn2)cc1	57*	24	312%	i
COc1ccccc1C(=O)OCc1c(F)cccc1Cl	12	-2	19%	22%
Cc1nnc(NC(=O)c2sc3ccccc3c2Cl)s1	-21	11	-26%	-26%
SMILES	Shiga inhibitor	CHX counter	Pf growth 96h	Pf growth 48h
COc1ccc(C(=O)COC(=O)c2cnc(C)cn2)cc1OC	/	/	-19%	7%
COc1ccc(C(=O)Nc2ccc3[nH]ncc3c2)cc1OC	38	14	-181%	71%
O=C1[C@H]2[C@@H](C(=O)N1c1cccc3ccccc13)C1(C(=O)c3ccccc3C1=O)N1CCC[C@@H]21	-9	-4	?	?
O=C1c2ccc3c4c(ccc(c24)C(=O)N1c1ccc(O)cc1)C(=O)N(c1ccc(O)cc1)C3=O	-9	-2	4.7µM*	-15%
COc1ccc(NC(=O)CN(c2ccc(OC)c(Cl)c2)S(=O)(=O)c2ccccc2)c(OC)c1	-5	-4	12µM*	?
CCCc1cnc(N2CCN(C(=O)c3ccc(OC)cc3)CC2)nc1	-8	1	?	?
COC(=O)c1ccc(NC(=O)C2CCCN2S(=O)(=O)c2ccc(C)cc2)cc1 (configuration not stated)	-16	-4	3%	-12%
CC1CN(Cc2ccc(Cl)cc2Cl)CC(C)O1 (configuration not stated)	46*	23	65%	/
COc1ccc(NC(=O)c2cc3ccccc3o2)cc1OC	62*	45*	?	18%
